What all share (assay): NCI-60 one-dose screen, 48 h (100 = growth as untreated, 0 = no growth, -100 = all killed)
What all share (conditions): 10 µM unless noted

Assay [1] deals with DU-145 prostate.
The subject of assay [2] is K-562 leukemia.
In assay [3] the test system is MALME-3M melanoma.
The subject of assay [4] is MDA-MB-231 breast.
The subject of assay [5] is RXF 393 renal.
The test system of assay [6] is SF-268 CNS.
Assay [7] has as its system SF-295 CNS.
Assay [8] concerns SF-539 CNS.
Assay [9] deals with UACC-257 melanoma.
For assay [10], the system named is M14 melanoma.
Assay [11] relates to HCT-15 colon.
Assay [12] has as its system HT29 colon.
The subject of assay [13] is SNB-75 CNS.
Assay [14] concerns SNB-19 CNS.
Assay [15] has as its system U251 CNS.
Assay [16] concerns SK-MEL-5 melanoma.
Assay [17] has as its system UACC-62 melanoma.
For assay [18], the system named is LOX IMVI melanoma.
Assay [19] deals with SK-MEL-28 melanoma.
Assay [20] deals with PC-3 prostate.

SMILES strings stand for the structures. About 83,000 compounds went through this panel and 20% of them were active in at least one assay; those are over-represented in the sample as a whole.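 Values shown are percent growth following 48 h exposure of cells in 96-well plates to a single concentration of compound; below 10 was considered active.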 Values without a mark were called inactive. The source made the active and inactive calls.

Consider `CC1(C)NCCC[C@]2(C)[C@H]3CC[C@H]4[C@H]5[C@H](C(=O)/C=C/c6cccnc6)CCC[C@]5(CO)CC[C@@]4(C)[C@]3(C)CC[C@@H]12`, for which the growth in assay [1] was 66.6%; in assay [2] it was -3.12% (active); in assay [3], 85.7%; in assay [4] it was 67.4%; in assay [5] it was 66.2%; in assay [6] it was 72.9%. Moreover, the growth is 84.3% in assay [7]; 81.4% in assay [8]; 86.5% in assay [9]; 85.8% in assay [10]; 33.5% in assay [11]; 3.84% (active) in assay [12]. Moreover, the growth is 75.8% in [13]; 72.2% in assay [14]; 11% in assay [15]; 87% in assay [16]; 96.7% in [17]; 13% in assay [18]. In [19], the growth was 93.6%.

Take `O=C(/C=C/C12c3ccccc3C(c3ccccc31)C1C(=O)NC(=O)C12)c1ccc(Br)cc1` (stereo unspecified): the growth in assay [1] is 46.6%; in assay [2], 21.6%; in assay [3], 80.5%; in assay [4], 52.6%; in [5], 25.4%; in assay [6], 60.6%. The growth in assay [7] is 71%; in assay [8], 77.9%; in assay [9] it was 61.7%; in assay [10], 62.6%; in [11] it was 36.1%; in assay [12], 20.1%. In addition, the growth was 55.7% in assay [13]; 51.3% in [14]; 29.2% in assay [15]; 67.8% in [16]; 46.7% in assay [17]; 21% in [18]. The growth in assay [19] was 50.6%.

On to `N#Cc1ccc(O)c(C2=NCC(Cc3ccccc3)O2)c1` (stereo unspecified), for which the growth in assay [1] is 55.7%; in [2], 26.5%; in assay [3], 64.3%; in assay [4] it was 77.6%; in assay [5], 62.4%; in assay [6], 52.2%. The growth in assay [7] was 31.2%; in assay [8], 68.7%; in assay [9] it was 63.6%; in assay [10], 45.4%; in [11], 21.2%; in [12], 72.6%. In addition, the growth was 70.6% in assay [13]; 55.6% in assay [14]; 23.8% in assay [15]; 35.3% in assay [20]; 35.5% in [16]; 32.6% in assay [18]. Also, the growth in [19] is 80.2%.

Turning to `CCN(CC)c1ccc(/C=N/NC(=O)Cc2ccc(Nc3ccnc(C(F)(F)F)c3)cc2)c(O)c1`, the growth in [1] was 18.3%; in [2] it was 23.1%; in assay [3] it was 15.5%; in assay [4], 43%; in assay [5], 45.8%; in assay [6] it was 18%. Further, the growth was 17.9% in assay [7]; 17.1% in [8]; 37.4% in assay [9]; -18.3% (active) in assay [10]; 33.2% in [11]; 33.1% in assay [12]. Besides, the growth in assay [13] was 5.89% (active); in assay [14], 30.9%; in assay [15] it was 25.7%; in assay [16], 27.1%; in assay [17], 20.6%; in assay [18], 6.64% (active). The growth in assay [19] is 31.7%.

Regarding `CCN1C(=O)N(CC)C2C1NC(=S)N2/N=C/c1ccc(C(F)(F)F)cc1` (stereo unspecified), the growth in [1] was 90.5%; in assay [2] it was 37%; in assay [3] it was 44.1%; in assay [4] it was 66.2%; in assay [5], 52.6%; in [6], 77.7%. Also, the growth in assay [7] was 66.3%; in [8], 79.8%; in assay [9], 78.9%; in assay [10], 53.4%; in [11], 39.4%; in [12] it was 43.6%. In addition, the growth in [13] was 48.5%; in assay [15], 70.5%; in assay [20] it was 59.7%; in [16], 52%; in [17], 47.4%; in assay [18], 73.2%. Also, the growth in assay [19] is 76.3%.

For the molecule `N[C@H]1CCC[C@@H]1NCCCCN1C(=O)c2cccc3cc([N+](=O)[O-])cc(c23)C1=O`, the growth was 29.9% in [1]; 25.2% in assay [2]; 73% in [3]; 39.5% in assay [4]; 44.1% in [5]; 36.5% in [6]. Moreover, the growth was 66.6% in [7]; 38.1% in assay [8]; 72.7% in assay [9]; 76.8% in [10]; 63.5% in assay [11]; 14.2% in assay [12]. Further, the growth in assay [13] is 46.7%; in assay [14], 46.2%; in assay [15], 42.1%; in assay [16], 70.2%; in assay [18], 22.8%; in assay [19], 93.6%.

Consider `C/C=C(/C)n1cnc2c(Nc3ccccn3)nc(Cl)nc21`, for which the growth is 109% in assay [1]; 95.6% in assay [2]; 106% in assay [3]; 107% in assay [4]; 105% in [5]; 99.2% in assay [6]. Also, the growth was 104% in assay [7]; 102% in [8]; 97.6% in assay [9]; 101% in assay [10]; 103% in [11]; 98.1% in [12]. For the same molecule, the growth in assay [13] is 87.9%; in assay [15] it was 99.8%; in assay [20], 95.3%; in [16] it was 101%; in assay [17], 95.8%; in assay [18] it was 95.3%. Besides, in [19], the growth was 105%.

For the molecule `CCCCCCCC/C=C\CCCCCCCCOc1ccc(CC(=O)NCC[N+]2(C)CCOCC2)cc1`, the growth is 88.5% in assay [1]; 62.8% in assay [2]; 80.9% in [3]; 68% in [4]; -38.6% (active) in assay [5]; 70.2% in assay [6]. Besides, the growth in assay [7] is 85.7%; in [8], 81.1%; in assay [9], 96.9%; in assay [10], 81.4%; in assay [11], 90.8%; in [12] it was 36.9%. Further, the growth is 41.2% in assay [13]; 38.7% in assay [14]; 15.4% in assay [15]; 99% in assay [16]; 57.5% in assay [17]; 84.2% in assay [18]. Further, the growth in assay [19] was 93.7%.

The record behind these values is PubChem BioAssay (NCI).
